Legend:
Details in all cases: concentration: 1 μM, replicates: in singlicate; n = 1
[1] = tested on: RPS6KA4(Kin.Dom.1-N-terminal)
[2] = tested on: RPS6KA4(Kin.Dom.2-C-terminal)
[3] = tested on: RPS6KA5(Kin.Dom.1-N-terminal)
[4] = tested on: RPS6KA5(Kin.Dom.2-C-terminal)
[5] = tested on: T1, RSK1(Kin.Dom.1-N-terminal)
T1 construct: gene RPS6KA1

[6] = tested on: T2, RSK1(Kin.Dom.2-C-terminal)
T2 construct: gene RPS6KA1

[7] = tested on: T3, RSK2(Kin.Dom.1-N-terminal)
T3 construct: gene RPS6KA3

[8] = tested on: T4, RSK2(Kin.Dom.2-C-terminal)
T4 construct: gene RPS6KA3

[9] = tested on: T5, RSK3(Kin.Dom.1-N-terminal)
T5 construct: gene RPS6KA2

[10] = tested on: T6, RSK3(Kin.Dom.2-C-terminal)
T6 construct: gene RPS6KA2

[11] = tested on: T7, RSK4(Kin.Dom.1-N-terminal)
T7 construct: gene RPS6KA6

[12] = tested on: T8, RSK4(Kin.Dom.2-C-terminal)
T8 construct: gene RPS6KA6

S6K1 = tested on: S6K1
SBK1 = tested on: SBK1
SGK2 = tested on: SGK2
SGK3 = tested on: SGK3
SGK = tested on: SGK
SIK2 = tested on: SIK2
SIK = tested on: SIK
SLK = tested on: SLK
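Note: KINOMEscan kinase panel screen.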

SMILES | %Inh [1] [%] | %Inh [2] [%] | %Inh [3] [%] | %Inh [4] [%] | %Inh [5] [%] | %Inh [6] [%] | %Inh [7] [%] | %Inh [8] [%] | %Inh [9] [%] | %Inh [10] [%] | %Inh [11] [%] | %Inh [12] [%] | %Inh (S6K1) [%] | %Inh (SBK1) [%] | %Inh (SGK2) [%] | %Inh (SGK3) [%] | %Inh (SGK) [%] | %Inh (SIK2) [%] | %Inh (SIK) [%] | %Inh (SLK) [%]
O=C(Nc1cccc(-c2nn3ccccc3c2-c2ccnc(Nc3cccc(F)c3)n2)c1)c1c(F)ccc(F)c1Cl [GSK357952] | 15 | 0 | 28 | 20 | 63 | 14 | 18 | 8 | 24 | 0 | 4 | 0 | 2 | 12 | 0 | 2 | 10 | 16 | 34 | 91.2
COc1ccc(Nc2nccc(N3CCC(NC(=O)Nc4cccc(OC)c4)C3)n2)cc1 (centres unmarked) [GSK1379742] | 15 | 0 | 10 | 0 | 0 | 0 | 15 | 1 | 0 | 0 | 0 | 24 | 0 | 0 | 0 | 0 | 3 | 0 | 0 | 17
COc1cccc(C2=C(Nc3ccc(Cl)c(C(=O)O)c3)C(=O)NC2=O)c1 [SB-390769] | 17 | 0 | 13 | 0 | 29 | 0 | 100 | 20 | 14 | 0 | 100 | 0 | 2 | 99.9 | 19 | 100 | 0 | 0 | 0 | 16
Cl.c1ccc(-c2ccc3c(Nc4ccc5[nH]ccc5c4)ccnc3c2)nc1 [GW440138] | 0 | 0 | 0 | 3 | 0 | 0 | 0 | 0 | 0 | 15 | 0 | 34 | 0 | 0 | 0 | 6 | 0 | 0 | 0 | 84
Clc1ccc(-c2nn3ncccc3c2-c2ccnc(Nc3ccc4c(c3)OCCO4)n2)cc1 [GW829116] | 4 | 0 | 0 | 8 | 18 | 32 | 23 | 0 | 0 | 0 | 0 | 88 | 9 | 0 | 0 | 0 | 35 | 30 | 1 | 87
CC(C)c1nc(-c2cccc(NS(=O)(=O)c3c(F)cccc3F)c2F)c(-c2ccnc(Nc3ccc(N4CCOCC4)nc3)n2)s1 [GSK2008607] | 0 | 0 | 2 | 0 | 100 | 12 | 41 | 0 | 45 | 0 | 10 | 39 | 82 | 40 | 9 | 28 | 40 | 91.3 | 99.5 | 97
c1ccc(Oc2ccc(Nc3ccnc4cc(-c5ccc(CNCCN6CCOCC6)o5)ccc34)cc2)nc1 [GW567145] | 0 | 0 | 0 | 0 | 93.3 | 0 | 0 | 0 | 0 | 0 | 0 | 0 | 0 | 8 | 0 | 0 | 17 | 78 | 96.4 | 8
Cn1cc(-c2ccc3c(c2)CCN3C(=O)Cc2cccc(F)c2)c2c(N)ncnc21 [GSK2603358] | 7 | 0 | 35 | 0 | 20 | 3 | 0 | 0 | 20 | 0 | 0 | 43 | 12 | 30 | 18 | 2 | 0 | 0 | 4 | 55
COCCOCCOc1cc2ncc3c4ccc(C#N)cc4[nH]c3c2cc1OC | 0 | 0 | 0 | 44 | 0 | 0 | 79 | 2 | 46 | 8 | 90 | 0 | 61 | 81 | 58 | 47 | 89 | 83 | 13 | 45
CN(c1ccc(NC(=O)Nc2cc(C(F)(F)F)ccc2F)cc1)c1ccnc(Nc2ccc(S(N)(=O)=O)cc2)n1 [GW809893] | 26 | 1 | 14 | 4 | 100 | 0 | 8 | 28 | 35 | 0 | 5 | 0 | 40 | 0 | 0 | 22 | 1 | 1 | 22 | 96.3
COc1cc2c(cc1OCCN1CCNCC1)ncc1c3ccc(C#N)cc3[nH]c21 | 0 | 20 | 0 | 38 | 13 | 12 | 54 | 0 | 16 | 0 | 73 | 7 | 52 | 63 | 46 | 34 | 67 | 79 | 18 | 23
C[C@@H](Oc1cc(-n2cnc3cc(-c4ccnc(NCCS(C)(=O)=O)c4)ccc32)sc1C(N)=O)c1ccccc1Cl [GSK907232] | 57 | 0 | 4 | 0 | 11 | 2 | 32 | 4 | 66 | 0 | 20 | 14 | 0 | 1 | 13 | 0 | 4 | 50 | 20 | 99
Cc1ccc(F)c(C(=O)Nc2cccc(-c3nn4ccccc4c3-c3ccnc(Nc4cccc(F)c4)n3)c2)c1F [GSK361061] | 34 | 0 | 21 | 0 | 65 | 7 | 4 | 0 | 0 | 7 | 0 | 13 | 0 | 100 | 4 | 2 | 11 | 29 | 68 | 94.2
Cc1ccc(S(=O)(=O)Nc2ccc(Nc3nccc(Nc4cccc5[nH]ncc45)n3)cc2)cc1 [GSK581271] | 0 | 0 | 0 | 0 | 1 | 14 | 15 | 0 | 5 | 0 | 0 | 0 | 14 | 26 | 9 | 0 | 0 | 67 | 36 | 0
Cl.NC(=O)c1cccc(Nc2nccc(Nc3ccc(Oc4c(Cl)cccc4Cl)c(Cl)c3)n2)c1 [GW659009] | 0 | 0 | 0 | 5 | 0 | 0 | 0 | 5 | 3 | 0 | 0 | 0 | 0 | 24 | 4 | 0 | 19 | 0 | 90.2 | 0
c1ccc(-c2n[nH]cc2Nc2ccnc3ccccc23)nc1 [GW694077] | 3 | 56 | 5 | 56 | 19 | 16 | 27 | 24 | 0 | 30 | 1 | 6 | 33 | 25 | 61 | 47 | 89 | 0 | 0 | 0
Oc1cc(Nc2ccnc3cc(I)ccc23)ccc1F [GW552771] | 0 | 0 | 5 | 0 | 0 | 29 | 13 | 26 | 0 | 0 | 7 | 87 | 35 | 8 | 2 | 1 | 19 | 57 | 29 | 16
c1ccc(-c2cnc3nccnn23)cc1 [AH20685] | 0 | 0 | 9 | 0 | 0 | 0 | 0 | 0 | 0 | 0 | 0 | 0 | 10 | 5 | 0 | 0 | 0 | 0 | 0 | 11
Cc1occc1-c1ncc(OC[C@@H](N)Cc2c[nH]c3ccccc23)cc1-c1ccc2[nH]nc(C)c2c1.O=C(O)C(F)(F)F [GSK682037] | 8 | 0 | 49 | 0 | 7 | 0 | 79 | 0 | 22 | 0 | 61 | 0 | 56 | 19 | 0 | 20 | 0 | 65 | 54 | 95.2
